# In the supplement of paper PMC4166925:
# ± gives the standard deviation of the averaged measurements. Over roughly 33,000 sequences, “E-score (dimensionless, -0.5 to 0.5)” has its median near -0.046; the highest 2% begin near 0.36. Many of the other results were omitted from the sample, so the highest values are more common in it than they were.
# System: T1, SpTbr T-box DNA-binding domain (GST fusion)
# T1 sequence: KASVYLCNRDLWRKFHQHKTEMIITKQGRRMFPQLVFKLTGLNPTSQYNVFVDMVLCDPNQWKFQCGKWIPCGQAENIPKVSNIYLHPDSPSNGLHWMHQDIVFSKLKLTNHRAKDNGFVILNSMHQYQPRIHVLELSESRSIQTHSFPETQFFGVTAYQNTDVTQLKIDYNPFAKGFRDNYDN
# Experiment: PBM E-score of 8-mer (E-score (dimensionless, -0.5 to 0.5)); Tbr is Tbrain of the sea star Patiria miniata (Pm) or the sea urchin Strongylocentrotus purpuratus (Sp); higher = stronger binding preference
# Conditions: the construct has about 5 more residues each side
# Description: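 Universal protein-binding microarray (Agilent AMADID 016060, 60-bp probes with a 35-bp variable region) incubated with 200 nM GST-fused Strongylocentrotus purpuratus Tbr T-box DNA-binding domain (residues 362-554) in PBS pH 7.5. Scored for every ungapped 8-mer (given with its reverse complement) as E-score (range -0.5 to 0.5; >0.45 counts as bound) and Z-score of median probe intensity. Two replicate arrays (datasets 1 and 2).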
# 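Note: protein at 200 nM in PBS on universal double-stranded arrays.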
row,Sequence,PBM E-score of 8-mer
1,AAGTTTCT,0.0712 ± 0.037
2,AACTTCAC,0.147 ± 0.036
3,GTGTAAAC,0.367 ± 0.02
4,ACTCTTCT,-0.224 ± 0.0037
5,GGGCGTGA,0.44 ± 0.015
6,GTAGGTGA,0.379 ± 0.023
7,GAGGTGAC,0.429 ± 0.018
8,CCACGCGA,0.172 ± 0.028
9,TGGTGCAA,0.214 ± 0.0077
10,CCTGTGCG,0.125 ± 0.025
11,AAGGGTAG,-0.0117 ± 0.11
12,CAACACTA,0.264 ± 0.025
13,CAGAAACC,-0.106 ± 0.08
14,CGCACCCG,0.267 ± 0.054
15,GCCGCGAA,0.343 ± 0.0045
16,CCACCATC,0.0489 ± 0.024
17,ATCACCAC,0.113 ± 0.004
18,CGCTCGAC,-0.0351 ± 0.11
19,ACCGAGGA,-0.0878 ± 0.039
20,GGTACTCA,-0.0116 ± 0.057
21,CGCACCAA,0.2705 ± 0.0014
22,AGGTGTAA,0.475 ± 0.011
23,CTTGCGAA,0.343 ± 0.019
24,ATAGCACC,0.387 ± 0.011
25,AGACACCA,0.251 ± 0.032

row,Sequence,PBM E-score of 8-mer
1,AACACTTC,0.407 ± 0.0093
2,ACATAGGT,0.221 ± 0.02
3,CACACGGC,0.151 ± 0.069
4,AAGCTCTA,-0.245 ± 0.027
5,ACACCAAA,0.315 ± 0.013
6,CACCTAGC,0.40555 ± 0.00015
7,CATTCACG,0.238 ± 0.024
8,AAGCGTGA,0.415 ± 0.01
9,ATGTGCGC,0.211 ± 0.054
10,CACCTTTA,0.414 ± 0.0042
11,ATGGTGCG,0.206 ± 0.037
12,CAAGAACG,-0.267 ± 0.011
13,GATGTCAA,0.197 ± 0.0064
14,CCCACGCC,0.163 ± 0.014
15,GTCCAGCA,-0.295 ± 0.06
16,ACACCACA,0.364 ± 0.017
17,CGCCAGCC,0.0479 ± 0.008
18,CCAACTCA,-0.0818 ± 0.049
19,AGCCTACC,-0.245 ± 0.012
20,AAAGCAAA,0.00628 ± 0.091
21,AGGTGAGG,0.4113 ± 0.0021
22,AGGCGTCA,0.41 ± 0.005
23,GCATCCCA,-0.16 ± 0.063
24,CACCTCCC,0.389 ± 0.017
25,AGCCACAA,0.0237 ± 0.048

row,Sequence,PBM E-score of 8-mer
1,AATCCCAC,0.151 ± 0.013
2,ATTGGTCC,-0.197 ± 0.039
3,ATATTGGC,0.12 ± 0.019
4,CCATGCGC,-0.0395 ± 0.1
5,AACAGGTG,0.364 ± 0.028
6,AGCCAATG,-0.218 ± 0.056
7,ATTCAAAT,-0.0886 ± 0.04
8,ATTAGCAC,0.368 ± 0.038
9,CCACCTAC,0.248 ± 0.043
10,ACGCGAGT,0.107 ± 0.072
11,CTACTTGA,0.0916 ± 0.062
12,ACGCTTAA,0.11 ± 0.0092
13,AACCCCGC,0.136 ± 0.034
14,GGCACCCA,0.173 ± 0.021
15,AAGTGAAG,0.13 ± 0.049
16,ACCTTAGA,0.0853 ± 0.026
17,GATGCGAC,0.216 ± 0.022
18,AGTTGTGG,0.164 ± 0.06
19,CCCCCATC,-0.0563 ± 0.053
20,AAGGCACA,-0.16 ± 0.04
21,GACATTGC,0.0656 ± 0.018
22,GGGGTGTA,0.167 ± 0.062
23,ATGTCAAC,0.267 ± 0.024
24,ACCGCTGC,0.0922 ± 0.006
25,ACAGCCAA,0.00932 ± 0.037

row,Sequence,PBM E-score of 8-mer
1,AGACAACG,-0.0213 ± 0.033
2,ACAAGAGG,-0.0502 ± 0.064
3,CACACGTG,0.383 ± 0.0078
4,GGTGCCTA,0.0923 ± 0.1
5,CCTAGCAC,0.257 ± 0.016
6,GGGGCGCA,-0.227 ± 0.038
7,AGGCGCTA,0.41 ± 0.023
8,AACCTTAC,0.0738 ± 0.012
9,GTGTTGGA,0.367 ± 0.0068
10,TATTCGAA,-0.0307 ± 0.088
11,CTGTGACA,0.31 ± 0.011
12,CAACCTGC,0.149 ± 0.015
13,GGTTGTCA,0.338 ± 0.0013
14,TAACACTA,0.373 ± 0.042
15,AACCTGCG,0.0936 ± 0.029
16,AAGAGGTG,0.407 ± 0.0088
17,CAGCAGAG,-0.0309 ± 0.05
18,ATGCGCTC,-0.175 ± 0.02
19,AGCGTGAA,0.413 ± 0.018
20,ACTGACAC,0.349 ± 0.011
21,ACCACCTG,0.224 ± 0.037
22,CCTTTAAC,0.141 ± 0.02
23,GAACAAAA,-0.0265 ± 0.017
24,GTGCTAAA,0.384 ± 0.026
25,AAAGTGTG,0.441 ± 0.0064

row,Sequence,PBM E-score of 8-mer
1,ACTGTCAC,0.35403 ± 0.00029
2,CCGTGTCA,0.176 ± 0.013
3,AGCAGGTA,-0.132 ± 0.031
4,AATCACAG,0.06 ± 0.051
5,AAGGTGGC,0.372 ± 0.0085
6,GCTCGCCA,0.231 ± 0.017
7,GACCATAC,-0.206 ± 0.012
8,CACCTCCG,0.4516 ± 0.0039
9,GCCCCTGA,-0.091 ± 0.031
10,AGTGTCTA,0.17 ± 0.024
11,CTTGTCAC,0.39 ± 0.013
12,CATGTGTC,0.3458 ± 0.0021
13,CTGGGACC,-0.174 ± 0.015
14,GAACAGTA,0.00048 ± 0.058
15,GAACCTTA,-0.0824 ± 0.12
16,TACCACGA,-0.00786 ± 0.00088
17,ATAAGAGC,-0.19 ± 0.022
18,CGCGACAA,0.309 ± 0.0049
19,ACGTGCGA,0.4353 ± 0.0022
20,AGCGAAAA,-0.0276 ± 0.011
21,ACCGTCAT,0.0989 ± 0.0085
22,ACCGTCCG,-0.0723 ± 0.023
23,TCCAATAA,-0.0798 ± 0.025
24,GGTGTAAC,0.349 ± 0.014
25,GGATCCAC,-0.00958 ± 0.069

row,Sequence,PBM E-score of 8-mer
1,GACCACTC,0.0231 ± 0.029
2,AGTGCTCC,-0.0941 ± 0.03
3,ATGTCGCA,0.231 ± 0.039
4,AACGTTAT,0.0135 ± 0.06
5,CTTTCGCC,-0.043 ± 0.078
6,TAAGGTGA,0.331 ± 0.021
7,GCGCTAAC,0.388 ± 0.007
8,AAGCTTAG,-0.108 ± 0.11
9,CGGTGGGA,0.00775 ± 0.037
10,GGGTGTCA,0.475 ± 0.0055
11,CGAGGTGC,0.445 ± 0.0072
12,GCACCCTA,0.118 ± 0.032
13,AGGGTGTG,0.449 ± 0.011
14,ATGTGTGG,0.356 ± 0.007
15,GATTCAGA,-0.233 ± 0.061
16,CGTCACAA,0.244 ± 0.0062
17,GGGGGTTA,-0.156 ± 0.038
18,CGCTTGAC,0.136 ± 0.0033
19,AATCGCAC,0.4074 ± 0.00091
20,ACCTGTAC,-0.148 ± 0.024
21,AGGTGGTC,-0.117 ± 0.11
22,CACGCCCC,0.24 ± 0.013
23,CCACGGGC,-0.227 ± 0.019
24,ACTCTTTA,0.0329 ± 0.022
25,AGTCGACA,0.179 ± 0.051

row,Sequence,PBM E-score of 8-mer
1,ATTTGGGC,-0.181 ± 0.017
2,AGTTTGAC,0.143 ± 0.018
3,CGTTAAAA,0.0585 ± 0.1
4,GACCTTTA,-0.242 ± 0.0044
5,ACCTAGAA,-0.0152 ± 0.079
6,CGGAGATA,0.0372 ± 0.0019
7,ACCAGCTA,-0.0508 ± 0.0037
8,CACACACA,0.3384 ± 0.00066
9,ACGTATGC,0.0191 ± 0.0035
10,AGCTAACT,-0.27 ± 0.067
11,TCATTACA,-0.0133 ± 0.029
12,ACGAGCTA,-0.118 ± 0.015
13,ATTCGCGC,0.387 ± 0.012
14,TAGCGCGA,0.3785 ± 0.0014
15,ATTTCGCC,-0.0532 ± 0.044
16,CATGAATC,0.0324 ± 0.072
17,AAGGCGTG,0.392 ± 0.037
18,CGGCTTGC,-0.14 ± 0.0054
19,AGCAGGTG,0.377 ± 0.00094
20,CCCATCGA,-0.2033 ± 0.0016
21,CAATACTG,-0.127 ± 0.0078
22,AGACCTGA,-0.094 ± 0.0078
